Bioassay records (PubChem BioAssay)
The sample as a whole holds a higher share of hits than the screen did.
nsP2pro inh – inhibitors of chikungunya virus nsP2 protease; Q8JUX6; FRET peptide cleavage, nsP2pro, fluorescence 1 h; Potency, µM (titrated, usually from 24.9 µM), inactives show top-dose activity change, negative = inhibition, most hits filed as inhibitors; 1.1% of 31,000 active; AID 1964107; calls by dose curve; also: nearly all actives have a fitted effect of over 60% in size
Target sequence (Q8JUX6 whole entry, looked up): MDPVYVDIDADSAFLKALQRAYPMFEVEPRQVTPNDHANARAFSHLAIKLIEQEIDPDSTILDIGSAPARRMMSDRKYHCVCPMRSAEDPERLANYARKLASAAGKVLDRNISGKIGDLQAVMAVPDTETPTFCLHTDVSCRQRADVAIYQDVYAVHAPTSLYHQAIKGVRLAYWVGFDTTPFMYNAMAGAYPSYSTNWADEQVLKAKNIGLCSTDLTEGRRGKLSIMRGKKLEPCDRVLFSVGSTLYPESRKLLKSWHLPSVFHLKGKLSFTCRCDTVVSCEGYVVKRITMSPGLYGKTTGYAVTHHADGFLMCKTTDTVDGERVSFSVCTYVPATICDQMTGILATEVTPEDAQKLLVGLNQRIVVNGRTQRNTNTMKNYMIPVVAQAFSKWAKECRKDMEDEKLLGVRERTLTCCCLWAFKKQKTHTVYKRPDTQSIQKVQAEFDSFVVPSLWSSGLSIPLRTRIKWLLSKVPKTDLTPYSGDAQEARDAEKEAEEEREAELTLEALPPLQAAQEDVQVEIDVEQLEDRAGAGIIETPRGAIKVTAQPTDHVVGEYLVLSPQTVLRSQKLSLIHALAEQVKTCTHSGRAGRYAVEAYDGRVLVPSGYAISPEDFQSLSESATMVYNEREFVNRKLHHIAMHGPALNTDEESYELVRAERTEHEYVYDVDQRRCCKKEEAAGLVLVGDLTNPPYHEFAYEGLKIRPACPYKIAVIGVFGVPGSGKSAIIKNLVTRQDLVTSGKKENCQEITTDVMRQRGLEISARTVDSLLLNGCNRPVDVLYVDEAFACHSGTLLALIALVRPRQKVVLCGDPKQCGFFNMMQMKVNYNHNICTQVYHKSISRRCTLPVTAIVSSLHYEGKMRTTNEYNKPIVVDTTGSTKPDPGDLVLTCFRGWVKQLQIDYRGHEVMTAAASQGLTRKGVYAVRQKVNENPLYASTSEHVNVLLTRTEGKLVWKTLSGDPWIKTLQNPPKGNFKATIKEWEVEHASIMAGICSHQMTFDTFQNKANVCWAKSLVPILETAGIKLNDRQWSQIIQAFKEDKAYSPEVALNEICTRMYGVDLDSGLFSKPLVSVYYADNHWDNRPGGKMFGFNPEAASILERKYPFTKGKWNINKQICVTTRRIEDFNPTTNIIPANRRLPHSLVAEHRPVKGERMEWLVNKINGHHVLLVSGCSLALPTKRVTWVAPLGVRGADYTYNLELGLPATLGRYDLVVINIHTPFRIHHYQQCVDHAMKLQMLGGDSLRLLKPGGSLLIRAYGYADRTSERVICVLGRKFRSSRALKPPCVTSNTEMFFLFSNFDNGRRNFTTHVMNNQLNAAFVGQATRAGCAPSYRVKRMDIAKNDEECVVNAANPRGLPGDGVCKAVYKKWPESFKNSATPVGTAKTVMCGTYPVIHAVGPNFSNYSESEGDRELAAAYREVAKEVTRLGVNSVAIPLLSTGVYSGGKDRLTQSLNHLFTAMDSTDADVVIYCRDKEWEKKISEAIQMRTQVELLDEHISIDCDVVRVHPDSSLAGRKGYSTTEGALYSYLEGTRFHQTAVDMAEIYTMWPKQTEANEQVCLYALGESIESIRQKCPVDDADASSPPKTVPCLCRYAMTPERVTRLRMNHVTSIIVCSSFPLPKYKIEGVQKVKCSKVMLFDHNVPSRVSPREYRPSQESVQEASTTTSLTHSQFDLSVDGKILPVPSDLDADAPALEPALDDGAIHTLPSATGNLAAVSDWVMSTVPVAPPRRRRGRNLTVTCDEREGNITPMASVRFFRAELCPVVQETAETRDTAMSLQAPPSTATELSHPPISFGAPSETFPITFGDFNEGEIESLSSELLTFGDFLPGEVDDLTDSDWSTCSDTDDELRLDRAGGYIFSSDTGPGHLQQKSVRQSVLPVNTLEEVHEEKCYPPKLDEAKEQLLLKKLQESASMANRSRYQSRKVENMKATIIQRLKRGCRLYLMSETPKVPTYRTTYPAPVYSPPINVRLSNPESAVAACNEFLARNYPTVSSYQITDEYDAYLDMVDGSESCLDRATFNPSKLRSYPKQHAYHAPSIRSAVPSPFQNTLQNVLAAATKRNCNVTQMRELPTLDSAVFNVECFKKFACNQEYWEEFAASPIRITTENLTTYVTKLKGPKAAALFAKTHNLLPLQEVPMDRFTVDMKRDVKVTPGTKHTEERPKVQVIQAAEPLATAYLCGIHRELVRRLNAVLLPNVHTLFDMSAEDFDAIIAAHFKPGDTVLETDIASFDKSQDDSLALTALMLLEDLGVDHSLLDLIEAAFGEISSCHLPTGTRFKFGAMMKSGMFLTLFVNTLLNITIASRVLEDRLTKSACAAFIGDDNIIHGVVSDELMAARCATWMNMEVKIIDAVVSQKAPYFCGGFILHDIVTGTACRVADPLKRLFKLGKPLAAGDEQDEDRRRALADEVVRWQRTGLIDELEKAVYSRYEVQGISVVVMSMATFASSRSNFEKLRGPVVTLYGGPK
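FRET cleavage of 2.5 uM peptide 2 by 150 nM CHIKV protease domain at pH 8.0 (Tris, Tween 20). Compounds at 7 concentrations (up to 25 uM) preincubated 15 min. Fluorescence read after 1 h at room temperature.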
The depositor's hits bear a star; [ ] = remark or other dose. % is scaled to controls: 0 for no effect and ±100 for the full control effect; potency is read from the fitted curve at half-maximal effect.

`CC(=O)OC[C@]12C[C@H](OC(=O)CC(C)C)C(C)=C[C@H]1O[C@@H]1[C@H](O)[C@@H](O)[C@@]2(C)[C@]12CO2` gave nsP2pro inh -7%[10 µM].
`O=C(O)Cc1cccn1-c1ccc(Cl)cc1` gave nsP2pro inh 4.5µM*.
`CC1C2=CC(=O)OC2(O)CC2C1CCC1C(C)(C)CCC(O)C21C` (stereo not drawn) gave nsP2pro inh -1%.
`CCC(Cc1ccccc1)NC(=O)CCS(=O)(=O)c1cc2c(cc1Cl)NC(=O)CO2` (stereo not drawn) gave nsP2pro inh -9%.
`O=c1[nH]cnc2c1ncn2[C@H]1CC[C@@H](CO)O1` gave nsP2pro inh -11%.
Screening O=C(c1ccc2ccccc2n1)N1CCC(n2cc(-c3nc(-c4ccccc4)no3)nn2)C1 (stereo not drawn) returned nsP2pro inh inactive.
Screening O=C(c1ccc(NS(=O)(=O)c2cccc3cccnc23)cc1)N1CCN(CC2CC2)CC1 returned nsP2pro inh -25%.
For c1ccc(-c2cnc(Nc3ccc(OCCN4CCCC4)cc3)s2)cc1 the results were nsP2pro inh 127%.
Screening CC(C)CCN1CC2ON=C(C(=O)O)C2C1 (stereo not drawn) returned nsP2pro inh -3%[39.2 µM].
Screening Cc1cccc(-c2noc(CCCC(=O)NCc3ccco3)n2)c1 returned nsP2pro inh -28%.
Screening CN(C)S(=O)(=O)c1ccc(NC(=S)N2CCC(C(O)(c3ccccc3)c3ccccc3)CC2)cc1 returned nsP2pro inh -13%.
For CCN(CC)S(=O)(=O)c1cccc(C(=O)Nc2ccccc2C(=O)Nc2ccc(Cl)cc2)c1 the results were nsP2pro inh -19%.
`CCOc1ccc(NC(=O)CSc2nnc(CNC(=O)c3c(F)cccc3Cl)o2)cc1` gave nsP2pro inh -14%.
`COc1ccc(CCNC(=O)c2csc3c2CCCCC3)c(OC)c1` gave nsP2pro inh -23%.
For CC(=C(CCOC(=O)C(C)C)SSC(CCOC(=O)C(C)C)=C(C)N(C=O)Cc1cnc(C)nc1N)N(C=O)Cc1cnc(C)nc1N the results were nsP2pro inh 11µM*.
Screening COc1ccc(-c2cc([C@H]3CN4CC[C@H]3C[C@@H]4COC(=O)NC3CCCCC3)nc(C)n2)cc1 returned nsP2pro inh inactive.
Screening C[C@]12CC[C@@H]3c4ccc(O)cc4CC[C@H]3[C@@H]1C[C@@H](O)[C@@H]2O returned nsP2pro inh 6%.
For O=C(Nc1nc2c(F)cccc2s1)c1ccc(S(=O)(=O)N2CCCc3ccccc32)cc1 the results were nsP2pro inh -13%.
`COC(=O)C1=C(C)NC(C)=C(C(=O)OCC(C)=O)C1c1ccccc1[N+](=O)[O-]` (stereo not drawn) gave nsP2pro inh 12µM*.
For COc1ccccc1-c1cc([C@H]2CN3CC[C@H]2C[C@@H]3COC(=O)NC2CCCCC2)nc(C)n1 the results were nsP2pro inh 10µM*.
Screening CCc1cc(C(=O)Nc2sc(C)c(CC)c2C#N)no1 returned nsP2pro inh 11µM*.
Screening Fc1ccc(-n2ncc3c(NC4CCCCCC4)ncnc32)cc1 returned nsP2pro inh -36%.
`CNCc1cc(-c2ccccc2F)n(S(=O)(=O)c2cccnc2)c1` gave nsP2pro inh 2%.
For CCOc1ccc(CCNC(=O)c2cc3ccccc3n2Cc2ccccn2)cc1OCC the results were nsP2pro inh 7.9µM*.
`Cc1cc(-c2nc(Nc3ccc(F)c(F)c3)c3ccccc3n2)ccn1` gave nsP2pro inh -2%.
`Cc1noc(-c2cccs2)c1C(=O)NCCC(c1ccccc1)c1ccccc1` gave nsP2pro inh inactive.
COc1ccc(CN2CCc3nc(C(=O)NCCOc4ccccc4)oc3CC2)cn1 was read as nsP2pro inh 3.5µM*.
CN(C)C(=O)c1nc2sccn2c1-c1ccc(C(F)(F)F)cc1 was read as nsP2pro inh inactive.
CN(CC(=O)NCc1ccc(F)cc1)S(=O)(=O)c1ccc2[nH]c3c(c2c1)CCCC3 was read as nsP2pro inh -29%.
Screening CC[C@H](C)[C@H](N)C(=O)N1CCC(Cn2cc(C3CCCC3)nn2)CC1 returned nsP2pro inh -3%.
CC(=O)OC[C@]12[C@H](OC(C)=O)[C@H](OC(=O)c3ccccc3)[C@@H]3[C@@H](OC(C)=O)[C@]1(OC3(C)C)[C@H](C)C[C@H](OC(C)=O)[C@@H]2OC(=O)c1ccccc1 was read as nsP2pro inh -4%[10 µM].
Screening CCC[C@H](N)C(=O)O returned nsP2pro inh -2%.
Screening CC1=NOC2(CCN(Cc3ccc(Cl)cc3)CC2)C1 returned nsP2pro inh inactive.
`Cc1ccc(NC(=O)CCSc2nc(-c3ccc4c(c3)OCO4)cc(C(F)(F)F)n2)c(C)c1` gave nsP2pro inh -11%.
`O=C(Cn1c(=O)oc2cc(S(=O)(=O)NCc3ccccc3)ccc21)Nc1ccc(F)c(Cl)c1` gave nsP2pro inh -16%.
Screening CC(=O)N1CCC(N2CCOC[C@H]2c2ncc(-c3ccncc3)[nH]2)CC1 returned nsP2pro inh inactive.
CCc1ccc(NS(=O)(=O)c2[nH]ncc2C(=O)OC)cc1 was read as nsP2pro inh 10µM*.
For O=C(CNC(=O)c1ccc2n[nH]nc2c1)OC(C(=O)Nc1cc(C(F)(F)F)ccc1Cl)c1ccccc1 (stereo not drawn) the results were nsP2pro inh inactive.
For Cc1ccc(Nc2cc(=O)[nH]c(=O)[nH]2)cc1C the results were nsP2pro inh -8%.
O=C1Nc2ccccc2CN(CC2CCCCC2)C12CCNC2 (stereo not drawn) was read as nsP2pro inh 7%.
For COC(=O)C12CCC(C)C(C)C1C1=CCC3C4(C)CCC(OC(C)=O)C(C)(C)C4CCC3(C)C1(C)CC2 (stereo not drawn) the results were nsP2pro inh 0%[10 µM].
CN(C)Cc1nnc(C2CC(NC(=O)c3cc(-c4cccn4C)n[nH]3)C2)n1C (stereo not drawn) was read as nsP2pro inh 0.5µM*.
Screening Cc1ccc(OCCn2c(CCNC(=O)c3cc(N)ccc3N)nc3ccccc32)cc1 returned nsP2pro inh -1%.
Screening Cc1nc(-c2cccs2)cc([C@H]2CN3CC[C@H]2C[C@@H]3COC(=O)NC2CCCCC2)n1 returned nsP2pro inh 6%.
`CN(Cc1ccccc1)C(=O)c1ccc(S(=O)(=O)Nc2ccccc2)cc1` gave nsP2pro inh -1%.
CCN1CCOC(=O)C1CC(=O)Nc1ccccc1C(F)(F)F (stereo not drawn) was read as nsP2pro inh 11µM*.
For Cc1ccc(NC(=O)Cn2c(=O)n(Cc3ccc4c(c3)OCO4)c(=O)c3ccccc32)c(C)c1 the results were nsP2pro inh -9%.
For CCN(Cc1ccccc1)C(=O)C1CCC(CNS(=O)(=O)c2ccc3c(c2)CCCC(=O)N3)CC1 (stereo not drawn) the results were nsP2pro inh -9%.
CC1=C(C(=O)O)/C(=C\CO[C@@H]2O[C@H](CO)[C@@H](O)[C@H](O)[C@H]2O)C(OC(=O)/C=C\c2ccc(O)cc2)C1 (stereo partly drawn) was read as nsP2pro inh 0.024µM*.
CCN1C(=O)CCc2cc(NC(=O)CC(C)C)ccc21 was read as nsP2pro inh -3%.
For CC(=O)Nc1ccc(CN2CC(Oc3ccc4c(c3)OCO4)C2)cc1 the results were nsP2pro inh 2%.
